# Assay outcomes deposited in PubChem by National Center for Advancing Translational Sciences (NCATS).
# The entries come from a sample that favours hits as a whole.
# Methyltransferases = Primary Screen for Target Class Profiling of Small Molecule Inhibitors of Methyltransferases | calls only at 40 µM | actives 3.9% (n = 25,000) | purified enzyme, MTase-Glo SAH luminescence; hits give low values; call rule not given here
#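 Each enzyme was reacted with SAM and its substrate, with compounds tested once at 40 uM; SAH formed was read by MTase-Glo luminescence.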
# * hit, by the source's call; i = inactive; + = active, no number. On the % scale 0 is the no-effect control and ±100 the full control effect.
SMILES,Methyltransferases
C=CC(=O)N1CCN(C(=O)c2cc(-c3cc(Cl)ccc3Cl)c(Cl)cc2OC)CC1,+
c1ccc(CCc2nc3nccc(-c4cccnc4)n3n2)cc1,i
COc1ccc(C(=O)Nc2ccc3c(c2)C(=O)N(C)C2=NCCN23)cc1OC,i
COc1ccc(Cl)cc1S(=O)(=O)Nc1ccc2[nH]c(=O)[nH]c2c1,i
O=C(O)c1ccc(O)c2ncc(N3CCCN(CCc4cccc5ccccc45)CC3)cc12,+
CCCc1c(-c2ccc(O)cc2)nn(-c2ccc(O)cc2)c1-c1ccc(O)cc1,+
CN1C(=O)c2cc(C(=O)NCc3cccc(F)c3)nn2CC1(C)C(=O)NC1CCCCC1 (configuration not stated),i
O=c1c2ccccc2n2c(=O)n(Cc3ccccc3F)nc2n1Cc1ccc(F)cc1,i
CCOC(=O)c1cc2n(n1)CC(C)(C(=O)NC1CCC(C)CC1)N(CCc1cccs1)C2=O (configuration not stated),i
CCCOc1ccc(CN2C(=O)c3cc4ccccc4n3CC2(C)C(=O)NC2CCCCC2)cc1 (configuration not stated),i
CCCN1C(=O)c2c(C(=O)NCc3ccc(F)cc3)ncn2CC1(C)C(=O)NCc1ccc(OC)cc1 (configuration not stated),i
COc1ccccc1Nc1ncc2c(n1)CN(C(=O)c1ccnn1C)CCN2,i
O=C([C@@H]1CCCN(c2ccc3[nH]c(C4(n5cc(Cl)cn5)CC4)nc3n2)C1)N1CCCC1,+
CC(C)CNC(=O)c1ccc2c(=O)n(CC(C)C)c3nn(CC(=O)Nc4ccc(F)cc4)c(=O)n3c2c1,i
CCCN1C(=O)c2cc(C(=O)NCc3ccc(OC)cc3)nn2CC1(C)C(=O)NC1CCCC1 (configuration not stated),i
COc1cccc([S+](=O)([O-])N2CCC23Cc2ccccc2NC3=O)c1 (configuration not stated),i
COc1ccc(C2CC(=O)c3cc(-c4nc(-c5cccc([N+](=O)[O-])c5)cs4)c(=O)n(-c4ccccc4N)c3C2)cc1 (configuration not stated),+
CCOC(=O)c1cc2n(n1)CC(C)(C(=O)NCc1ccccc1)N(Cc1cccc(C)c1)C2=O (configuration not stated),i
CN1C(=O)c2cc(C(=O)NCc3ccc4c(c3)OCO4)nn2CC1(C)C(=O)NC1CCCCC1 (configuration not stated),i
Cc1ccc(CNC(=O)C2(C)Cn3cnc(C(=O)NCCc4ccc(Cl)cc4)c3C(=O)N2C2CC2)cc1 (configuration not stated),i
Nc1ncnc2c1c(-c1cccc(OCc3ccccc3)c1)cn2C1CC(CN2CCCC2)C1 (configuration not stated),+
COc1ccc(CN2C(=O)c3ccc(-c4ccco4)n3CC2(C)C(=O)NC2CCC(C)CC2)cc1 (configuration not stated),i
CCN1C(=O)c2cc3ccccc3n2CC1(C)C(=O)NCC(=O)NCc1cccc(F)c1 (configuration not stated),i
COc1cccc(CN2C(=O)c3cc4c(OC)ccc(OC)c4n3CC2(C)C(=O)NC2CCCC2)c1 (configuration not stated),i
CCC1c2ccc(C)n2CCN1C(=O)NCc1cccc(OC)c1 (configuration not stated),i
SMILES,Methyltransferases
CCCN1C(=O)c2c(C(=O)NCc3ccccc3F)ncn2CC1(C)C(=O)NCCC(C)C (configuration not stated),i
COCCN1C(=O)c2cc3sccc3n2CC1(C)C(=O)NC1CCCCC1 (configuration not stated),i
COc1ccccc1CNS(=O)(=O)c1ccc2[nH]c3c(c2c1)CCCC3,i
CC(C)CCn1c(=O)c2ccccc2n2c(CCC(=O)NCCCN3CCOCC3)nnc12,i
COc1ccccc1NC(=O)Cn1nc2n(Cc3ccccc3)c(=O)c3ccccc3n2c1=O,i
CCOc1cc(OCC)c2c(-c3ccccc3)cc(=O)oc2c1,+
COc1ccc(NC(=O)CSc2nnc3[nH]c(=O)c(C)nn23)cc1OC,i
COc1cccc(OC)c1-c1ccc(C[C@H](NC(=O)c2c(Cl)cccc2Cl)C(=O)O)cc1,i
CCC(C)NC(=O)c1ccc2c(=O)n(C)c3nnc(SCC(=O)c4cc(C)ccc4C)n3c2c1 (configuration not stated),i
CCOc1ccc(NC(=O)N2Cc3c(sc4c3CCCC4)-n3cccc3C2c2cccc(C)c2)cc1 (configuration not stated),i
Cc1ccc(Nc2ccn3c(=O)n(CC(=O)Nc4ccc(C)cc4C)nc3n2)cc1,i
Cn1c(=O)n(C)c2cc(S(=O)(=O)NCc3ccc(F)cc3)ccc21,i
Cc1cc2c(cc3n2CC(C)(C(=O)NC2CCCCCC2)N(c2cc(Cl)ccc2C)C3=O)o1 (configuration not stated),i
CCCN1C(=O)c2c(C(=O)NCc3ccccc3OC)ncn2CC1(C)C(=O)NCCC(C)C (configuration not stated),i
CC1CC(C)CN(CCCN2C(=O)c3ccc(-c4ccco4)n3CC2(C)C(=O)NC2CCCCCC2)C1 (configuration not stated),i
CCC(C)NC(=O)c1ccc2c(=O)n(CCC(C)C)c3nn(Cc4ccc(C)cc4)c(=O)n3c2c1 (configuration not stated),i
CC1CCCCN1CCCN1C(=O)c2cc3occc3n2CC1(C)C(=O)NC1CCCCCCC1 (configuration not stated),i
Nc1[nH]nc2nnc(-c3c(-c4ccccc4)nn4ccccc34)cc12,+
CC1CCCCN1c1nc2c(S(=O)(=O)c3ccccc3)nnn2c2ccc(Cl)cc12 (configuration not stated),i
Cc1ccc(C)c(N2C(=O)CSc3c(c4ccccc4n3C)C2C(=O)NCCCOC(C)C)c1 (configuration not stated),i
